Assay results taken from the supplement of paper PMC3545927.
This is one part of the list. The true hit rate is not given.

Molecular target: furin, P09958
Experiment: furin cleavage Z-score vs untreated control; higher = more cleavage, active = 3.5 or more, inactive = 1 or less, 8 variable residues between constant flanks
In short: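 Cleavage by purified furin was measured on 8-mer peptides fused to a cDNA oligonucleotide and held on magnetic beads by their N-terminus. Reactions (0.01 ml, 1:10 enzyme:substrate) ran 7.5, 15 or 30 min in 50 mM HEPES pH 7.5 with CaCl2 and NaCl. Released DNA was adapter-tagged by PCR and sequenced, with read counts giving abundance. Log counts versus furin-free reactions were lowess-adjusted and scaled by median absolute deviation to give the cleavage Z-score.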

furin, P09958, sequence (P09958 whole entry): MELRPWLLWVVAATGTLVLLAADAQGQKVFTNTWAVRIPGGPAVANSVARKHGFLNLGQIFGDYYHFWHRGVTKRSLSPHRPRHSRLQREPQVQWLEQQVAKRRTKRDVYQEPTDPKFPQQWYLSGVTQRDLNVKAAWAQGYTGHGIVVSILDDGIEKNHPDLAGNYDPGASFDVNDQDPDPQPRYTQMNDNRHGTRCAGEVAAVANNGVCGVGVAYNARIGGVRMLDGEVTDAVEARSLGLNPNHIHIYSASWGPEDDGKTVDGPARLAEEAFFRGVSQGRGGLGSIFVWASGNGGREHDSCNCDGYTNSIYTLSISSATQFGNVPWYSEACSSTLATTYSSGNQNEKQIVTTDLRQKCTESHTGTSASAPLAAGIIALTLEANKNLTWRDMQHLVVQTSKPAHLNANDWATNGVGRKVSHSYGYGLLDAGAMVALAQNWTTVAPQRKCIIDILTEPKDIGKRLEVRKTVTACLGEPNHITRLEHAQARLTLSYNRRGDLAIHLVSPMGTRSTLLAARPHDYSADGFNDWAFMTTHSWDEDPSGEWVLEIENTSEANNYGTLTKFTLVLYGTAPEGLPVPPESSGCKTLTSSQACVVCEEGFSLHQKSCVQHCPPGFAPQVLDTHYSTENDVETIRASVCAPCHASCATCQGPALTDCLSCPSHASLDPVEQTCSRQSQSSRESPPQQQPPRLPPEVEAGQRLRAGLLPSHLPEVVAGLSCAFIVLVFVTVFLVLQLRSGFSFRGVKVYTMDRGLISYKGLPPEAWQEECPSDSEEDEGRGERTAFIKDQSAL

Row | Sequence | furin cleavage Z-score (7.5 min) | furin cleavage Z-score (15 min) | furin cleavage Z-score (30 min)
1 | CAEPVTSTWVAGNASASA [HC2179] | 1.29 | -0.789 (inactive) | 0.354 (inactive)
2 | CARKKRGYRDAGNASASA [FS-1856] | 10.5 (active) | 11.2 (active) | 8.83 (active)
3 | CARFARYYRDAGNASASA [FS-373] | 4.68 (active) | 4.65 (active) | 5.39 (active)
4 | CASSNRLARFAGNASASA [FS-1284] | 3.54 (active) | 4.58 (active) | 6.02 (active)
5 | CARKKKGKADAGNASASA [FS-2690] | 0.358 (inactive) | -1.8 (inactive) | -1.17 (inactive)
6 | CARKKREIRSAGNASASA [FS-2962] | 14.3 (active) | 12.6 (active) | 10.5 (active)
7 | CASSIASWAIAGNASASA [HC514] | 0.395 (inactive) | 0.651 (inactive) | 2.3
8 | CAMEECSQHLAGNASASA [HC14] | 1.42 | 0.653 (inactive) | 1.44
9 | CASSNRSYRDAGNASASA [FS-1419] | 2.48 | 3.58 (active) | 4.08 (active)
10 | CARKKREITEAGNASASA [FS-2963] | 11.3 (active) | 12.7 (active) | 9.25 (active)
11 | CASMGREIRSAGNASASA [FS-1082] | 4.08 (active) | 3.82 (active) | 3.6 (active)
12 | CAVVCCSMWYAGNASASA [HC2068] | 1.14 | -0.944 (inactive) | 0.031 (inactive)
13 | CACGNTLTCYAGNASASA [HC1515] | -0.25 (inactive) | -2.28 (inactive) | -1.28 (inactive)
14 | CARGDSRGSLAGNASASA [HC733] | -0.929 (inactive) | -0.316 (inactive) | -0.341 (inactive)
15 | CARSSRDSSAAGNASASA [FS-2092] | -0.528 (inactive) | -0.415 (inactive) | -0.31 (inactive)
16 | CALTCYIKARAGNASASA [HC1517] | -0.101 (inactive) | 0.266 (inactive) | 1.28
17 | CARSSRHPRRAGNASASA [FS-714] | 5.43 (active) | 9.72 (active) | 6.86 (active)
18 | CARSSRSNGRAGNASASA [FS-3097] | -1.39 (inactive) | -0.51 (inactive) | -1.39 (inactive)
19 | CAMWHREKRRAGNASASA [FS-1141] | 5.25 (active) | 5.23 (active) | 5.34 (active)
20 | CAGRCREKRRAGNASASA [FS-431] | 6.37 (active) | 7.82 (active) | 6.78 (active)
21 | CARSSREKRRAGNASASA [FS-377] | 6.18 (active) | 7.1 (active) | 5.14 (active)
22 | CAPQGDAAQKAGNASASA [NG3] | -0.23 (inactive) | -2.31 (inactive) | 0.729 (inactive)
23 | CAVRVLEDGVAGNASASA [HC238] | -0.328 (inactive) | -0.295 (inactive) | 0.54 (inactive)

Row | Sequence | furin cleavage Z-score (7.5 min) | furin cleavage Z-score (15 min) | furin cleavage Z-score (30 min)
24 | CARGSRPSWGAGNASASA [HC211] | -1.28 (inactive) | -0.0322 (inactive) | -1.24 (inactive)
25 | CARGKRHLQGAGNASASA [FS-2671] | 8.58 (active) | 8.16 (active) | 8.59 (active)
26 | CARGKRSLDGAGNASASA [FS-2018] | 10.4 (active) | 10.4 (active) | 8.84 (active)
27 | CARSFRSGDGAGNASASA [FS-2086] | 0.521 (inactive) | -1.18 (inactive) | 0.00797 (inactive)
28 | CAEVPCHQPSAGNASASA [HC2382] | 0.495 (inactive) | -0.572 (inactive) | 1.13
29 | CAFLADGGCSAGNASASA [HC810] | -0.0827 (inactive) | -0.994 (inactive) | -0.4 (inactive)
30 | CAVVCCKMSYAGNASASA [HC111] | 2.65 | 1.75 | 0.575 (inactive)
31 | CAHRGVTKRSAGNASASA [FS-1593] | 6.75 (active) | 7.15 (active) | 6.87 (active)
32 | CAGRSRTKRSAGNASASA [FS-1332] | 10.4 (active) | 9.78 (active) | 7.49 (active)
33 | CAGRSRPDRSAGNASASA [FS-533] | 5.97 (active) | 7.05 (active) | 7.1 (active)
34 | CAYKSRTKRSAGNASASA [FS-1581] | 12.8 (active) | 13.7 (active) | 8.1 (active)
35 | CAFCVQPEKGAGNASASA [HC1443] | -1.06 (inactive) | -0.187 (inactive) | 0.825 (inactive)
36 | CAVVTCSMSYAGNASASA [HC2038] | 0.204 (inactive) | -0.0386 (inactive) | -0.133 (inactive)
37 | CASTPCSNHLAGNASASA [HC2541] | 0.901 (inactive) | 1.16 | 0.705 (inactive)
38 | CASHQRTKRSAGNASASA [FS-1165] | 8.79 (active) | 9.17 (active) | 6.69 (active)
39 | CAHRGPARRSAGNASASA [FS-1533] | 2.51 | 2.95 | 4.27 (active)
40 | CAKKQETKRSAGNASASA [FS-675] | -0.996 (inactive) | 0.0553 (inactive) | 0.952 (inactive)
41 | CAAKHRTKRSAGNASASA [FS-746] | 14.6 (active) | 14.7 (active) | 10.8 (active)
42 | CAEVPCHRPNAGNASASA [HC2421] | -0.123 (inactive) | 0.813 (inactive) | 1.61
43 | CAVVCPSMSYAGNASASA [HC100] | -0.389 (inactive) | 0.782 (inactive) | 1.57
44 | CAHAWRSRRSAGNASASA [FS-1629] | 10.5 (active) | 8.73 (active) | 8.99 (active)
45 | CAEQWRSRRSAGNASASA [FS-993] | 10.6 (active) | 9.84 (active) | 7.38 (active)
46 | CAEQIRQDRSAGNASASA [FS-1453] | -0.0806 (inactive) | 0.259 (inactive) | 0.047 (inactive)
